For some of these results: Entries with a potency or affinity are not part of this list. Calls of active or inactive are those of the source.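 Rule for the calls, unless noted: active = signal rise over 3 SD above mean of control wells given weak agonist, in both repeats and first screen; inactive = the rest.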

The subject of test [1] is TRPC4 beta (transient receptor potential cation channel C4), mouse. Description: activators of mouse TRPC4 channel, confirmation, cell-based, Fluo4 calcium, HEK293 TRPC4beta/mu-opioid, duplicates, 10 µM (AID 2426;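 active = fluorescence ratio normalized to control raised more than 50% in primary screen plus both repeat runs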;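 for activation: percent rise of integrated ratio over buffer wells lacking compound which define 0%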). The settings on record: Fluo4 calcium fluorescence, at 10 µM; stronger effect = higher value.
Test [2] deals with transient receptor potential cation channel C4 beta (TRPC4), mouse. Description: activators of mouse TRPC4 channel, confirmation, cell-based, second round, Fluo4, HEK293 TRPC4beta/mu-opioid, 1 µM (AID 2461;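 active = primary screen active and over 50% activation in each of two duplicate runs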). The settings on record: Fluo4 calcium fluorescence, at 1 µM; stronger effect = higher value.
The subject of test [3] is TRPC4 (transient receptor potential cation channel C4 beta), mouse. Description: positive allosteric modulators of mouse TRPC4, confirmation, cell-based, second round, Fluo-4, HEK293 TRPC4beta/mu-opioid, 1 µM (AID 2554;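 active = primary screen hit whose fluorescence ratio, in both repeats, exceeds the weak agonist control mean by 3 SD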). The settings on record: DAMGO EC20, Fluo-4 calcium flux, at 1 µM; stronger effect = higher value. (In general: A change in cytosolic calcium serves as a functional read-out for many receptors and channels.)

Test [4] has as its system TRPC4 beta (transient receptor potential cation channel C4), mouse. Description: positive allosteric modulators of mouse TRPC4, confirmation, cell-based, Fluo-4, HEK293 TRPC4beta/mu-opioid (AID 2555;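 active = primary screen hit whose calcium fluorescence ratio, in both repeats, exceeds the weak agonist control mean by 3 SD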). To be noted: DAMGO EC20, Fluo-4 calcium flux, at 10 µM; stronger effect = higher value.
Test [5] concerns the target Short transient receptor potential channel 4 (Mus musculus) (UniProt Q9QUQ5). Description: inhibitors of mouse TRPC4 channel, confirmation, cell-based, Fluo4, HEK293 TRPC4beta/mu-opioid (AID 2636;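 active = calcium signal cut by more than 3 SD below the full-agonist control yet still positive, in both repeats and the earlier primary screen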). To be noted: DAMGO, Fluo4 calcium flux, at 10 µM; stronger effect = higher value.
Test [6] shares this target. Kind of test: inhibitors of mouse TRPC4 channel, confirmation, cell-based, second round, Fluo4, HEK293 TRPC4beta/mu-opioid, 1 µM (AID 2637;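 active = calcium signal ratio cut to more than 3 SD under the fully stimulated control mean yet still positive, in both repeats and the primary screen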). To be noted: Fluo4 calcium flux, DAMGO, at 1 µM; stronger effect = higher value.
Test [7] shares this target. Kind of test: TRPC4 positive allosteric modulators, dose response, cell-based, HEK293 TRPC4/mu-opioid, Fluo-4 calcium, EC20 DAMGO (AID 434941;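 active = earlier screen potentiator hit that boosts the TRPC4 ion channel at some dose, with a dose response; inactive = no potentiation, no dose response, or not a prior hit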;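 note: calcium entry triggered by an EC20 dose of DAMGO at the co-expressed mu-opioid receptor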).
For test [8] the target is unchanged. Description: mouse TRPC4 channel inhibitors, dose response, cell-based, HEK293 TRPC4/mu-opioid, Fluo-4 calcium (AID 434942;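 active = primary screen inhibitor hit that blocks the TRPC4 channel at some tested dose, yielding a dose curve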).
The target of test [9] is Short transient receptor potential channel 6 (Mus musculus) (UniProt Q61143). Kind of test: inhibition of mouse TRPC6 channel, confirmation, selectivity assay for TRPC4 inhibitor project, cell-based, HEK293, membrane potential dye, duplicate (AID 434948;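 active = active in primary screen and both duplicates, each dropping signal beyond three positive-control SD with fluorescence still positive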). To be noted: HEK293 TRPC6, membrane potential dye fluorescence, at 10 µM, stimulated with maximal-effect acetylcholine; stronger effect = higher value.
Chain of Short transient receptor potential channel 6 (Mus musculus) (Q61143 whole entry, looked up): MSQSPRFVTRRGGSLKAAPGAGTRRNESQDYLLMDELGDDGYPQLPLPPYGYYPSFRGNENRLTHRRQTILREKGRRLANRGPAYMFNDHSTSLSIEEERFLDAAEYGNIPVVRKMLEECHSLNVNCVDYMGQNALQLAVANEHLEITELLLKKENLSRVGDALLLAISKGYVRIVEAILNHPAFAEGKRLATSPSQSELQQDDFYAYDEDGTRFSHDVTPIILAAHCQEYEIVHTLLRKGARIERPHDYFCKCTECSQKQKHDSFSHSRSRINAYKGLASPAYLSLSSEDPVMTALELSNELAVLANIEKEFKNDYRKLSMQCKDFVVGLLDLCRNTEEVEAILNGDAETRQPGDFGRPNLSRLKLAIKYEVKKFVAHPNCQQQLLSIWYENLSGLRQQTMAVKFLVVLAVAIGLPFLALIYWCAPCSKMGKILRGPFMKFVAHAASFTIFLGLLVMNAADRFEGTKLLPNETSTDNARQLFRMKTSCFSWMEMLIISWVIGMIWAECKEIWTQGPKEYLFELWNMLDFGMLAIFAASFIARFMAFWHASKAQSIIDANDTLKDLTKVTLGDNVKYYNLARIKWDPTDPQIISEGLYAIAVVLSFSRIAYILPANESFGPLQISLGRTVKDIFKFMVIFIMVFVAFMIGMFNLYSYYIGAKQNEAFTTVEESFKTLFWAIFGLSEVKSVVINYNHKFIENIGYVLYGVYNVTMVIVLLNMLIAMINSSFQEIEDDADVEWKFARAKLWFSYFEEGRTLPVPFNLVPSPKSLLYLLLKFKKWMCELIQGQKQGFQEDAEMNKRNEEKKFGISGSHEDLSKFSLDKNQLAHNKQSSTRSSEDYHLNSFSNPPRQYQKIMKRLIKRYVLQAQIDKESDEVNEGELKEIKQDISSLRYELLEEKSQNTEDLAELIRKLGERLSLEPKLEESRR

Test [10] shares this target. Description: activation of mouse TRPC6 channel, confirmation, selectivity assay for TRPC4 activator project, cell-based, HEK293, membrane potential dye, duplicate (AID 434950;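 active = membrane potential signal rise above negative control mean plus 3 SD in both duplicates, also active in the earlier TRPC4 screen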;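 for activation: 0% = buffer only wells and 100% = acetylcholine maximal-effect wells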). The settings on record: HEK293 TRPC6, membrane potential fluorescence, at 10 µM; stronger effect = higher value.
For test [11] the target is unchanged. Description: TRPC6 potentiation by TRPC4 potentiator hits, confirmation, selectivity assay for TRPC4 potentiator project, HEK293 cells, membrane potential dye, duplicate (AID 434952;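 active = compound raising the membrane signal above positive-control mean plus 3 SD in both repeats, and a primary screen hit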). The settings on record: HEK293 TRPC6, membrane potential dye fluorescence, at 10 µM, maximal acetylcholine added after compound; stronger effect = higher value.
For test [12], the target named is Short transient receptor potential channel 4 (Mus musculus) (UniProt Q9QUQ5). Kind of test: calcium flux activators in TRPC4/5HT1a cells, counter-screen for TRPC4 activator project, cell-based, second counter screen, HEK293 TRPC4/5HT1a, Fluo-4 (AID 434977;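 active = calcium signal rise above buffer-control mean plus 5 SD in both duplicates, and also a hit in the primary screen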;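 for activation: plate controls were assay buffer for no effect and maximal serotonin response for full effect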). The settings on record: Fluo-4 calcium flux, at 10 µM; stronger effect = higher value.
Chain of Short transient receptor potential channel 4 (Mus musculus) (Q9QUQ5 whole entry, looked up): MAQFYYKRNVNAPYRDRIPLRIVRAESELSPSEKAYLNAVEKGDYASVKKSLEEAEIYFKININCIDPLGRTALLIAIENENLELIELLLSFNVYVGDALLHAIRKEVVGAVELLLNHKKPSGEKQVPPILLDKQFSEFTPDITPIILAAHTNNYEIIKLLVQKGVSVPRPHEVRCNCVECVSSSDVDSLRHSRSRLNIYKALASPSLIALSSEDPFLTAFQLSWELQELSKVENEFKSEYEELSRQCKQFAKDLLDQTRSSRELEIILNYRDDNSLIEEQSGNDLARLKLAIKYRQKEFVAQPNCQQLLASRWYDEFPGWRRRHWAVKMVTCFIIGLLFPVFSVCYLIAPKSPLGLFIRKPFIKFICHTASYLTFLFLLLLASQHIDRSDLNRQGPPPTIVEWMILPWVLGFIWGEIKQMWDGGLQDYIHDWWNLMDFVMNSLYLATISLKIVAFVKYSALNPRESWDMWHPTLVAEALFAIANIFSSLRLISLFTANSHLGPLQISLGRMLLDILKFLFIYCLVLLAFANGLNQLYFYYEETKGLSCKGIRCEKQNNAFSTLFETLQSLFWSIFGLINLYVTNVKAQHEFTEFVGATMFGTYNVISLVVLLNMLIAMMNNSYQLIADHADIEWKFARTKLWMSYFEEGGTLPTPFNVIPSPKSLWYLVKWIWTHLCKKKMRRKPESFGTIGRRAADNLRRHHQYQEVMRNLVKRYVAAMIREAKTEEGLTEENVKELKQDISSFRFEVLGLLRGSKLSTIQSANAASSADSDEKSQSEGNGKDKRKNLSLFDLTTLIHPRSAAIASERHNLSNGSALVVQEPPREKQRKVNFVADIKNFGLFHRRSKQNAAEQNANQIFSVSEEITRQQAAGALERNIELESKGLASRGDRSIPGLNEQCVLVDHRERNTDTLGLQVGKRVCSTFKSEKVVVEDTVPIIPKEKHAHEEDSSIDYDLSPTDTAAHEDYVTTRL
Test [13] can be described thus: calcium flux inhibitors in TRPC4/5HT1a cells, confirmation, counter-screen for TRPC4 inhibitor project, cell-based, second counter screen, HEK293 TRPC4/5HT1a, Fluo-4 (AID 434978;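 active = primary screen active whose calcium signal fell more than 3 SD beyond the full-serotonin control mean in both duplicate plates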;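 note: serotonin given first at submaximal then at maximal dose after compound preincubation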). To be noted: Fluo-4 calcium flux, at 10 µM, serotonin added to trigger calcium flux; stronger effect = higher value.
Test [14] has as its system TRPC4 (mouse), co-expressed with 5HT1a in HEK293. Kind of test: calcium flux potentiators in TRPC4/5HT1a cells, confirmation, counter-screen for TRPC4 potentiator project, cell-based, second counter screen, HEK293 TRPC4/5HT1a, Fluo-4 (AID 434979). To be noted: Fluo-4 calcium flux, at 10 µM, serotonin added at its EC20 dose; stronger effect = higher value.
A short description of test [15]: calcium flux activation in mu-opioid HEK293 cells, confirmation, counter-screen for TRPC4 activator project, cell-based, HEK293 mu-opioid receptor line (AID 449723;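 active = hit in primary screen, with calcium signal over 5 SD above buffer well mean in both duplicates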;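 note: counter screen cells carry the mu-opioid receptor alone and lack TRPC4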). The settings on record: Fluo-4 calcium fluorescence, at 10 µM; stronger effect = higher value.
Test [16] in a line: calcium flux enhancement in mu-opioid HEK293 cells, confirmation, counter-screen for TRPC4 allosteric potentiator project, cell-based, HEK293 mu-opioid receptor line (AID 449724;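 active = calcium signal rise more than 3 SD above the low-dose agonist control mean, in both duplicate plates and the primary screen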;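 note: HEK293 cells carrying mu-opioid receptor only with no TRPC4 channel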). To be noted: Fluo-4 calcium flux, at 10 µM, compound added before EC20 DAMGO stimulus; stronger effect = higher value.
Test [17] in a line: thallium flux activation in parental CHO cells, counter-screen for KCNQ1 potentiator project (AID 493006;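 active = duplicate-averaged activation above buffer control mean plus 5 SD of those controls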;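 note: fluorescence ratio of max minus min over baseline after K+ and Tl+ depolarization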). To be noted: parental CHO-K1 cells, FluxOR thallium flux, at 10 µM; stronger effect = higher value. In general terms: The purpose of a counterscreen is to sort out artefacts and off-target activity.
The target in test [18] is Potassium voltage-gated channel subfamily KQT member 1 (Homo sapiens) (UniProt P51787). Kind of test: KCNQ1 potassium channel potentiators, confirmation, FluxOR thallium flux, CHO cells, duplicates (AID 493007;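 active = potentiation averaged over duplicate wells exceeding buffer-only control mean by more than 3 SD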;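 note: 0% = buffer-only wells and 100% = R-L3 activator control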). The settings on record: KCNQ1 cell line, FluxOR thallium flux fluorescence, at 10 µM; stronger effect = higher value, % of reference activator effect, buffer zero.
Chain of Potassium voltage-gated channel subfamily KQT member 1 (Homo sapiens) (P51787 whole entry, looked up): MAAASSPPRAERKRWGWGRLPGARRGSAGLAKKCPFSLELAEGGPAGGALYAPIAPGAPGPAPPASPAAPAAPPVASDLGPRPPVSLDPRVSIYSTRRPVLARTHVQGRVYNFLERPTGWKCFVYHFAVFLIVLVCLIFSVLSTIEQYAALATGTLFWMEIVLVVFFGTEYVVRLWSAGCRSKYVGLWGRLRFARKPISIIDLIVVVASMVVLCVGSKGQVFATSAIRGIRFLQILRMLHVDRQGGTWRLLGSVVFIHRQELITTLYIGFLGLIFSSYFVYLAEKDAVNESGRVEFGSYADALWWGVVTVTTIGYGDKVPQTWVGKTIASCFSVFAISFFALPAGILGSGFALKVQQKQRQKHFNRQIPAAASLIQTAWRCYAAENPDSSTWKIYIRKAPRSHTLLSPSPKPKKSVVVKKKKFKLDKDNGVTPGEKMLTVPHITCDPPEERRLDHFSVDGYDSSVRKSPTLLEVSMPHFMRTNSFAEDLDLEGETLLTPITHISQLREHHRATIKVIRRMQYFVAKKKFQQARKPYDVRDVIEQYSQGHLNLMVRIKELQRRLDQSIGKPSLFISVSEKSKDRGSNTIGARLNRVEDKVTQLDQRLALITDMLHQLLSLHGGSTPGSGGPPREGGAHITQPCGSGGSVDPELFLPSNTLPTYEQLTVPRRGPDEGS
The target in test [19] is Potassium voltage-gated channel subfamily KQT member 2 (Rattus norvegicus) (UniProt O88943). Kind of test: rat KCNQ2 channel potentiation, selectivity assay for KCNQ1 potentiator project, KCNQ2-CHO-K1 cells (AID 493009;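 active = mean duplicate potentiation above the buffer control mean plus 5 SD of buffer wells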;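 note: assay conditions were tuned for KCNQ1 rather than KCNQ2 modulators; signal is max minus min fluorescence divided by baseline after thallium stimulus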). The settings on record: FluxOR thallium flux fluorescence, at 10 µM; stronger effect = higher value, scaled: buffer 0, activator control 100.
Chain of Potassium voltage-gated channel subfamily KQT member 2 (Rattus norvegicus) (O88943 whole entry, looked up): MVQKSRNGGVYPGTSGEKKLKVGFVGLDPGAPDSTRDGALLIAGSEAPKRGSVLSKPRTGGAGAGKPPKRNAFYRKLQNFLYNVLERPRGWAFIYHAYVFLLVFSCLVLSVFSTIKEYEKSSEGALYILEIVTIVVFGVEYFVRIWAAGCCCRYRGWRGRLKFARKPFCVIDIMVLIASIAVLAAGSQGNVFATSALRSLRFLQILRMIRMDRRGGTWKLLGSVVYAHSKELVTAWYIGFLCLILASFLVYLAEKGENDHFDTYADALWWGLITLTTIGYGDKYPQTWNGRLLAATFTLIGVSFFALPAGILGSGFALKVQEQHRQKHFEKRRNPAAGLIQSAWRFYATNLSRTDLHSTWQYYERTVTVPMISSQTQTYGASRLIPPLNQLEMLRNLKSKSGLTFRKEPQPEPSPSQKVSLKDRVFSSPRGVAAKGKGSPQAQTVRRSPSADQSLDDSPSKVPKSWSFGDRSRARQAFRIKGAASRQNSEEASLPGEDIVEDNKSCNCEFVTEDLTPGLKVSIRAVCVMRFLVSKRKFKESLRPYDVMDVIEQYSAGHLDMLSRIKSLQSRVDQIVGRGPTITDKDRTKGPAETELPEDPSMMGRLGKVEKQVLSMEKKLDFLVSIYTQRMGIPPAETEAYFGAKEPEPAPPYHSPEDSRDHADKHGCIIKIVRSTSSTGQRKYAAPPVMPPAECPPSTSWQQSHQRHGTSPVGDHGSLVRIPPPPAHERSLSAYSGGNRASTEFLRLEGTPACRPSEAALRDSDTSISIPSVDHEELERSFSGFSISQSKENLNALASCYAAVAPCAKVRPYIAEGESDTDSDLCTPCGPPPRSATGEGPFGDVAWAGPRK
Test [20] concerns the target Potassium voltage-gated channel subfamily KQT member 1 (Homo sapiens) (UniProt P51787). Kind of test: KCNQ1 channel current potentiators, confirmation, orthogonal assay for KCNQ1 potentiator project, IonWorks patch clamp, KCNQ1-CHO cells (AID 493184;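 active = current rise at least 3 SD above the untreated control mean in each of two repeat wells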). To be noted: automated patch clamp current, at 10 µM; stronger effect = higher value. Background: In patch-clamp work, channel activity is measured electrically.

For the compound `CC(C)(C)c1cc(CCC(=O)NNC(=S)NC(=O)c2ccccc2)cc(C(C)(C)C)c1O`, the activation was 150% (active) in [1], 92% (active) in [12], 41.2% (active) in test [15] and 188% (active) in test [17]. The result in test [2], in test [3], in test [4], in [5], in test [6] and in test [7] was inactive. For the same compound, the outcome in test [8], in test [9], in test [10], in test [11], in [13] and in test [14] was inactive. Besides, the outcome in [16] and in test [20] was inactive. Also, the potentiation in test [18] was 61% (active); in test [19], 185% (active).

On to `O=C(N/N=C/c1cc([N+](=O)[O-])cc(Br)c1O)C12CC3CCC(CC(C3)C1)C2`, for which the activation was 82% (active) in test [1]; 28.5% (active) in test [10]; 68.6% (active) in test [12]; 33.8% (active) in test [15]; 158% (active) in [17]. The outcome in test [2], in [3], in [4], in [5], in test [6] and in test [7] was inactive. For the same compound, the result in test [8], in test [9], in test [11], in [13], in test [14] and in [16] was inactive. For the same compound, the result in [20] was inactive. Moreover, the potentiation in [18] is 43.5% (active); in [19], 163% (active).

Regarding `CCOc1ccc2ncc(C(=O)c3ccc(OC)cc3)c(N3CCN(CC)CC3)c2c1`, the activation in test [1] was 196% (active). Also, the result in [2], in [3], in test [4], in [5], in [6] and in test [7] was inactive. In addition, the result in test [8], in [9], in test [10], in test [11], in test [12] and in test [13] was inactive. Moreover, the result in [14], in test [15] and in test [16] was inactive.

Regarding `CCCC(=O)NC(C)C(c1cccs1)N1CCN(c2ccccc2)CC1` (configuration not stated), the outcome in test [1], in test [2], in test [3], in [4], in [5] and in test [6] was inactive. The outcome in test [7], in [8], in test [9], in test [11], in test [12] and in test [13] was inactive. In addition, the result in test [14], in [15] and in test [16] was inactive. Moreover, the activation in test [10] was 38.5% (active).

With `CCCc1ccc(OCC(=O)NNC(=S)NC(=O)c2ccco2)cc1`, the outcome in [1], in test [2], in test [3], in test [4], in [5] and in [6] was inactive. Moreover, the result in test [7], in [8], in test [9], in test [10], in test [11] and in test [13] was inactive. The outcome in [14], in test [15], in test [16] and in test [20] was inactive. Also, the activation is 46.5% (active) in test [12] and 164% (active) in test [17]. Also, the potentiation is 79.5% (active) in [18] and 216% (active) in [19].

As for `CCCOc1ccc(C(=O)NNC(=S)NC(=O)c2ccco2)cc1`, the activation in test [1] is 223% (active); in [10] it was 38.5% (active); in test [12] it was 143% (active); in [15], 61.8% (active); in test [17] it was 195% (active). Further, the outcome in [2], in [3], in [4], in test [5], in test [6] and in test [7] was inactive. Besides, the result in test [8], in test [9], in test [11], in test [13], in [14] and in [16] was inactive. Further, the result in test [20] was inactive. Also, the potentiation in test [18] was 212% (active); in test [19], 340% (active).

(Values after PubChem BioAssay.)
